Experimental data reported in the supplement of paper PMC4466140.

Key:
Assay in all cases: SPOT peptide array binding signal intensity (averaged, normalized) (arbitrary units (background-subtracted, floor 0; scale differs between SH3 domains)); higher = stronger binding of the SH3 domain to the peptide
SpBzz1-D2 = target: SpBzz1-D2
In short: (§1)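 SH3 domains from four yeast species were expressed as GST fusions in E. coli BL21(DE3) and purified on glutathione Sepharose. Each was incubated at 10 μg/ml overnight at 4°C in TBS-based blocking buffer on cellulose membranes bearing synthetic 15-mer peptides, in which serines replaced cysteines. Bound protein was detected with anti-GST antibody, an HRP anti-mouse secondary and luminol, then imaged and quantified with Genespotter. The binding signal is the normalized, background-subtracted spot intensity averaged over replicates, in arbitrary units that are not the same from one domain to another.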

SpCyk3 = target: SpCyk3
In short: as §1

SpHof1 = target: SpHof1
In short: as §1

SpHof1-2 = target: SpHof1-2
In short: as §1

SpHof1-3 = target: SpHof1-3
In short: as §1

SpHse1 = target: SpHse1
In short: as §1

SpLsb1 = target: SpLsb1
In short: as §1

SpLsb4 = target: SpLsb4
In short: as §1

SpMyo1 = target: SpMyo1
In short: as §1

SpNbp2 = target: SpNbp2
In short: as §1

SpPex13 = target: SpPex13
In short: as §1

SpRvs167 = target: SpRvs167
In short: as §1

SpSla1-D1-D2 = target: SpSla1-D1-D2
In short: as §1

SpSla1-D3 = target: SpSla1-D3
In short: as §1

AgAbp1 = target: AgAbp1
In short: as §1

AgBbc1 = target: AgBbc1
In short: as §1

AgBem1-D1 = target: AgBem1-D1
In short: as §1

AgBzz1-D1 = target: AgBzz1-D1
In short: as §1

AgBzz1-D2 = target: AgBzz1-D2
In short: as §1

AgCyk3 = target: AgCyk3
In short: as §1

AgFus1 = target: AgFus1
In short: as §1

AgHof1 = target: AgHof1
In short: as §1

AgHse1 = target: AgHse1
In short: as §1

AgLsb1 = target: AgLsb1
In short: as §1

AgLsb4 = target: AgLsb4
In short: as §1

AgMyo5 = target: AgMyo5
In short: as §1

AgNbp2 = target: AgNbp2
In short: as §1

AgRvs167 = target: AgRvs167
In short: as §1

AgSho1 = target: AgSho1
In short: as §1

AgSla1-D1-D2 = target: AgSla1-D1-D2
In short: as §1

AgSla1-D3 = target: AgSla1-D3
In short: as §1

CaAbp1-D1 = target: CaAbp1-D1
In short: as §1

CaAbp1-D2 = target: CaAbp1-D2
In short: as §1

CaBbc1 = target: CaBbc1
In short: as §1

CaBem1-D1 = target: CaBem1-D1
In short: as §1

CaBzz1-D1 = target: CaBzz1-D1
In short: as §1

CaBzz1-D2 = target: CaBzz1-D2
In short: as §1

CaCyk3 = target: CaCyk3
In short: as §1

CaFus1 = target: CaFus1
In short: as §1

CaHof1 = target: CaHof1
In short: as §1

CaHse1 = target: CaHse1
In short: as §1

CaLsb1 = target: CaLsb1
In short: as §1

CaLsb4 = target: CaLsb4
In short: as §1

CaMyo5 = target: CaMyo5
In short: as §1

CaNbp2 = target: CaNbp2
In short: as §1

CaRvs167 = target: CaRvs167
In short: as §1

CaRvs167-3 = target: CaRvs167-3
In short: as §1

CaSho1 = target: CaSho1
In short: as §1

CaSla1-D1-D2 = target: CaSla1-D1-D2
In short: as §1

CaSla1-D3 = target: CaSla1-D3
In short: as §1

ScAbp1 = target: ScAbp1
In short: as §1

ScBbc1 = target: ScBbc1
In short: as §1

ScBem1-D1 = target: ScBem1-D1
In short: as §1

ScBzz1-D1 = target: ScBzz1-D1
In short: as §1

ScBzz1-D2 = target: ScBzz1-D2
In short: as §1

ScCyk3 = target: ScCyk3
In short: as §1

ScFus1 = target: ScFus1
In short: as §1

ScHof1 = target: ScHof1
In short: as §1

ScHse1 = target: ScHse1
In short: as §1

ScLsb1 = target: ScLsb1
In short: as §1

ScLsb2 = target: ScLsb2
In short: as §1

ScLsb3 = target: ScLsb3
In short: as §1

ScLsb4 = target: ScLsb4
In short: as §1

ScMyo3 = target: ScMyo3
In short: as §1

ScMyo5 = target: ScMyo5
In short: as §1

ScNbp2 = target: ScNbp2
In short: as §1

ScPex13 = target: ScPex13
In short: as §1

ScRvs167 = target: ScRvs167
In short: as §1

ScSho1 = target: ScSho1
In short: as §1

ScSla1-D1-D2 = target: ScSla1-D1-D2
In short: as §1

ScSla1-D3 = target: ScSla1-D3
In short: as §1

SpAbp1-D1 = target: SpAbp1-D1
In short: as §1

SpBbc1 = target: SpBbc1
In short: as §1

SpBzz1-D1 = target: SpBzz1-D1
In short: as §1

B1: unnamed (peptide)
chain: IKTRSVPKIPSIESV
SpBzz1-D2
  SPOT peptide array binding signal intensity: 0.5
SpCyk3
  SPOT peptide array binding signal intensity: ≤ 0
SpHof1
  SPOT peptide array binding signal intensity: 6
SpHof1-2
  SPOT peptide array binding signal intensity: 9
SpHof1-3
  SPOT peptide array binding signal intensity: 150
SpHse1
  SPOT peptide array binding signal intensity: ≤ 0
SpLsb1
  SPOT peptide array binding signal intensity: 24.2
SpLsb4
  SPOT peptide array binding signal intensity: 6060
SpMyo1
  SPOT peptide array binding signal intensity: 11.5
SpNbp2
  SPOT peptide array binding signal intensity: ≤ 0
SpPex13
  SPOT peptide array binding signal intensity: ≤ 0
SpRvs167
  SPOT peptide array binding signal intensity: 1930
SpSla1-D1-D2
  SPOT peptide array binding signal intensity: 4
SpSla1-D3
  SPOT peptide array binding signal intensity: 1

B2: unnamed (peptide)
chain: LKHGWKPLRPIKLIS
AgAbp1
  SPOT peptide array binding signal intensity: 1400
AgBbc1
  SPOT peptide array binding signal intensity: 72.8
AgBem1-D1
  SPOT peptide array binding signal intensity: 12
AgBzz1-D1
  SPOT peptide array binding signal intensity: 31
AgBzz1-D2
  SPOT peptide array binding signal intensity: ≤ 0
AgCyk3
  SPOT peptide array binding signal intensity: ≤ 0
AgFus1
  SPOT peptide array binding signal intensity: 141
AgHof1
  SPOT peptide array binding signal intensity: 21.5
AgHse1
  SPOT peptide array binding signal intensity: 252
AgLsb1
  SPOT peptide array binding signal intensity: ≤ 0
AgLsb4
  SPOT peptide array binding signal intensity: ≤ 0
AgMyo5
  SPOT peptide array binding signal intensity: ≤ 0
AgNbp2
  SPOT peptide array binding signal intensity: 41
AgRvs167
  SPOT peptide array binding signal intensity: 5.33
AgSho1
  SPOT peptide array binding signal intensity: 32
AgSla1-D1-D2
  SPOT peptide array binding signal intensity: 206
AgSla1-D3
  SPOT peptide array binding signal intensity: 3.5
CaAbp1-D1
  SPOT peptide array binding signal intensity: 398
CaAbp1-D2
  SPOT peptide array binding signal intensity: 1860
CaBbc1
  SPOT peptide array binding signal intensity: 364
CaBem1-D1
  SPOT peptide array binding signal intensity: 23
CaBzz1-D1
  SPOT peptide array binding signal intensity: ≤ 0
CaBzz1-D2
  SPOT peptide array binding signal intensity: 46.5
CaCyk3
  SPOT peptide array binding signal intensity: 7
CaFus1
  SPOT peptide array binding signal intensity: 850
CaHof1
  SPOT peptide array binding signal intensity: ≤ 0
CaHse1
  SPOT peptide array binding signal intensity: 193
CaLsb1
  SPOT peptide array binding signal intensity: ≤ 0
CaLsb4
  SPOT peptide array binding signal intensity: 176
CaMyo5
  SPOT peptide array binding signal intensity: ≤ 0
CaNbp2
  SPOT peptide array binding signal intensity: 252
CaRvs167
  SPOT peptide array binding signal intensity: 14.8
CaRvs167-3
  SPOT peptide array binding signal intensity: 24.8
CaSho1
  SPOT peptide array binding signal intensity: 201
CaSla1-D1-D2
  SPOT peptide array binding signal intensity: 27.5
CaSla1-D3
  SPOT peptide array binding signal intensity: 10
ScAbp1
  SPOT peptide array binding signal intensity: 296
ScBbc1
  SPOT peptide array binding signal intensity: 9.75
ScBem1-D1
  SPOT peptide array binding signal intensity: 9
ScBzz1-D1
  SPOT peptide array binding signal intensity: 6.5
ScBzz1-D2
  SPOT peptide array binding signal intensity: 20
ScCyk3
  SPOT peptide array binding signal intensity: 10
ScFus1
  SPOT peptide array binding signal intensity: 50
ScHof1
  SPOT peptide array binding signal intensity: ≤ 0
ScHse1
  SPOT peptide array binding signal intensity: 478
ScLsb1
  SPOT peptide array binding signal intensity: 16.5
ScLsb2
  SPOT peptide array binding signal intensity: ≤ 0
ScLsb3
  SPOT peptide array binding signal intensity: 527
ScLsb4
  SPOT peptide array binding signal intensity: 4
ScMyo3
  SPOT peptide array binding signal intensity: ≤ 0
ScMyo5
  SPOT peptide array binding signal intensity: ≤ 0
ScNbp2
  SPOT peptide array binding signal intensity: 550
ScPex13
  SPOT peptide array binding signal intensity: 37.5
ScRvs167
  SPOT peptide array binding signal intensity: ≤ 0
ScSho1
  SPOT peptide array binding signal intensity: 1040
ScSla1-D1-D2
  SPOT peptide array binding signal intensity: 50
ScSla1-D3
  SPOT peptide array binding signal intensity: 6.5
SpAbp1-D1
  SPOT peptide array binding signal intensity: 166
SpBbc1
  SPOT peptide array binding signal intensity: 0.75
SpBzz1-D1
  SPOT peptide array binding signal intensity: 362
SpBzz1-D2
  SPOT peptide array binding signal intensity: 0.5
SpCyk3
  SPOT peptide array binding signal intensity: ≤ 0
SpHof1
  SPOT peptide array binding signal intensity: 93
SpHof1-2
  SPOT peptide array binding signal intensity: 18.8
SpHof1-3
  SPOT peptide array binding signal intensity: 445
SpHse1
  SPOT peptide array binding signal intensity: 294
SpLsb1
  SPOT peptide array binding signal intensity: ≤ 0
SpLsb4
  SPOT peptide array binding signal intensity: 161
SpMyo1
  SPOT peptide array binding signal intensity: ≤ 0
SpNbp2
  SPOT peptide array binding signal intensity: 246
SpPex13
  SPOT peptide array binding signal intensity: 8
SpRvs167
  SPOT peptide array binding signal intensity: 7.5
SpSla1-D1-D2
  SPOT peptide array binding signal intensity: ≤ 0
SpSla1-D3
  SPOT peptide array binding signal intensity: ≤ 0

B3: unnamed (peptide)
chain: RNNRPVPPPPPMRTT
AgAbp1
  SPOT peptide array binding signal intensity: 9
AgBbc1
  SPOT peptide array binding signal intensity: 519
AgBem1-D1
  SPOT peptide array binding signal intensity: 129
AgBzz1-D1
  SPOT peptide array binding signal intensity: 232
AgBzz1-D2
  SPOT peptide array binding signal intensity: 117
AgCyk3
  SPOT peptide array binding signal intensity: 15
AgFus1
  SPOT peptide array binding signal intensity: 11
AgHof1
  SPOT peptide array binding signal intensity: 95.5
AgHse1
  SPOT peptide array binding signal intensity: 23
AgLsb1
  SPOT peptide array binding signal intensity: 27
AgLsb4
  SPOT peptide array binding signal intensity: 131
AgMyo5
  SPOT peptide array binding signal intensity: 72.2
AgNbp2
  SPOT peptide array binding signal intensity: 59.5
AgRvs167
  SPOT peptide array binding signal intensity: 76.8
AgSho1
  SPOT peptide array binding signal intensity: 5
AgSla1-D1-D2
  SPOT peptide array binding signal intensity: 6
AgSla1-D3
  SPOT peptide array binding signal intensity: 21.5
CaAbp1-D1
  SPOT peptide array binding signal intensity: 53.5
CaAbp1-D2
  SPOT peptide array binding signal intensity: 11
CaBbc1
  SPOT peptide array binding signal intensity: 724
CaBem1-D1
  SPOT peptide array binding signal intensity: 108
CaBzz1-D1
  SPOT peptide array binding signal intensity: 5240
CaBzz1-D2
  SPOT peptide array binding signal intensity: 1310
CaCyk3
  SPOT peptide array binding signal intensity: 247
CaFus1
  SPOT peptide array binding signal intensity: 69
CaHof1
  SPOT peptide array binding signal intensity: 9.5
CaHse1
  SPOT peptide array binding signal intensity: 3
CaLsb1
  SPOT peptide array binding signal intensity: 2
CaLsb4
  SPOT peptide array binding signal intensity: 541
CaMyo5
  SPOT peptide array binding signal intensity: 34
